Results published in PubChem BioAssay (NCATS).
A number with no mark means an inactive call. Results filed as inconclusive are left out. Where a call stands in place of a potency, no number is given. Calls of active or inactive are those of the source. Unless noted, calls follow the shape of the dose curve; as a rule, active = well fitted curve in the direction sought with a large enough effect; inconclusive = small, poorly fitted or top-dose-only effect, or another doubt; inactive = no such curve, though single readings can be large; an effect the other way counts as inactive or inconclusive.

What was measured:
[1] = Confirmation and Secondary Assay for Modulators of Hemoglobin Beta Chain Splicing at IVS2 705 locus (AID 930);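 also: HeLa cells stably expressing the EGFP-705 splicing reporter; GFP fluorescence per well restored by corrected splicing of the IVS2-705 intron in EGFP; series mostly up to about 46 µM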
Summary of the method: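 HeLa EGFP-705 reporter; 500 cells/well, o/n 37C 5% CO2; cpd 2 d; 488 ex/500-520 em laser scan; total peak GFP intensity/well. Ref: 500 nM […] antisense PNA.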

[2] = qHTS Assay for Identification of Small Molecule Agonists for Thrombopoietin (TPO) Signaling Pathway (AID 917)
Summary of the method: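 We measured Glycoprotein IIb promoter–luciferase output in IL-3-starved Ba/F3 murine cells expressing the human TPO receptor after 24 hrs at 37 C with compounds and 26 pM TPO.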

[3] = Cell Viability - LYMP2-001 (AID 921);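 also: series mostly up to about 92 µM; cells exposed to compound for 24 h at 37 °C; nearly all actives have a fitted effect of over 70% in size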
Summary of the method: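 qHTS, 1536-well; lymphoblastoid cells, 24 hr compound, 37 C; ATP by CellTiter-Glo, 30 min RT; luminescence; Hill-fit AC50.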

[4] = target: Muscarinic acetylcholine receptor M1 (Rattus norvegicus) (UniProt P08482); assay: qHTS Assay for Antagonists of Acetylcholine Muscarinic M1 Receptor: Measurement of IP-One Response (AID 944); also: nearly all actives have a fitted effect of over 75% in size; also: potency is read from the fitted curve at half-maximal effect
Summary of the method: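 Steps: plate transfected CHO-M1 cells overnight; add test compound, 10 min; add carbachol (200 nM, EC80) in stimulation buffer with LiCl; incubate 30 min; add labelled IP1 tracer and anti-IP1 antibody in lysis buffer; read HTRF after 10 min.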

[5] = target: Pyruvate kinase (Leishmania mexicana) (UniProt Q27686); assay: qHTS Validation Assay for Inhibitors of Leishmania Mexicana Pyruvate Kinase (AID 945)
Summary of the method: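 Substrate mix (0.5 mM PEP, 0.1 mM ADP, 7 mM MgCl2, 50 mM KCl, pH 7.2 imidazole) received compound by pin tool, then 0.2 nM LmPYK E451W. After 1 h at room temperature, PKLight was added and luminescence measured.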

[6] = MultiTox-Fluor Cytotoxicity Assay - LYMP1-001 - Live Cells (AID 947)
[7] = Cell Viability - LYMP1-002 - Assay at 16 hr (AID 948)
Summary of the method: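 Acute cytotoxicity is scored as a concentration-dependent fall in intracellular ATP in a human lymphoblastoid line (LYMP1-002) after 16 hr compound exposure at 37 C, measured by luciferase luminescence.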

[8] = target: Pyruvate kinase PKM (Homo sapiens) (UniProt P14618); assay: qHTS Assay for Activators of Human Muscle Pyruvate Kinase (AID 954; active = well fitted curve in the direction sought with a large enough effect, not every such curve was filed as active)
Summary of the method: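 Reaction: 0.1 nM purified PKM2 with 0.5 mM phosphoenolpyruvate and 0.1 mM ADP, room temperature, 1 h. Readout: luciferase-based ATP luminescence after stop reagent. Activators judged against a 0.3 nM enzyme column.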

[9] = qHTS Assay for Identification of Small Molecule Agonists for Hypoxia Response Element Signaling Pathway (AID 914; active = well fitted activation curve with a large enough effect in the signal ratio, with a control signal flat, not every such curve was filed as active; the % refers to the signal ratio); conditions: ME-180 (cervical carcinoma) HRE-bla reporter, beta-lactamase ratio, CoCl2, 17 h; stronger effect = higher value
Summary of the method: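 Read-out: CCF4 FRET ratio of 460nm to 530nm emission (excitation 405nm) after 2.5 hours at room temperature, taken from HRE-bla ME-180 cells that had been exposed to compound and EC50 CoCl2 for 17 hours.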

[10] = target: Muscarinic acetylcholine receptor M1 (Rattus norvegicus) (UniProt P08482); assay: qHTS Assay for Antagonists of Acetylcholine Muscarinic M1 Receptor: Kinetic Measurement of Intracellular Calcium Response (AID 943);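 also: Fluo-4 calcium signal as peak divided by basal fluorescence over 4 min; series mostly up to about 35 µM; nearly all actives have a fitted effect of over 75% in size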
Summary of the method: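 Intracellular calcium flux, recorded with Fluo-4 in a kinetic plate reader, served as signal; the response to carbachol at EC80 (100 nM final) was taken as maximal over minimal fluorescence after a 10 min compound pre-incubation in rat M1-CHO cells.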

Pyruvate kinase (Leishmania mexicana), sequence (Q27686 2-499 E452W): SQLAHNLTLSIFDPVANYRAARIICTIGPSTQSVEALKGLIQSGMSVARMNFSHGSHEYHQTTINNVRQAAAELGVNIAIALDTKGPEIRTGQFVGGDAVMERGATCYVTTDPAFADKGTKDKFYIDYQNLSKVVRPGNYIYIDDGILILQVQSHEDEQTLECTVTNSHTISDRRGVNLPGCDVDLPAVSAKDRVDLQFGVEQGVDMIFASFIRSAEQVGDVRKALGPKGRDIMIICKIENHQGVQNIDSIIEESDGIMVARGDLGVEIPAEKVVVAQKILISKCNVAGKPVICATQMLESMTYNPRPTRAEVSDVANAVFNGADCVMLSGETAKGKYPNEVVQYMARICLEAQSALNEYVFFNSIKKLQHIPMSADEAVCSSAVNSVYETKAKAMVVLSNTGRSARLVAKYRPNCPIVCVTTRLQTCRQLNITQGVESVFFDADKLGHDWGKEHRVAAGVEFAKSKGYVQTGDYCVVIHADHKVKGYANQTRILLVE
Muscarinic acetylcholine receptor M1 (Rattus norvegicus), sequence (P08482 whole entry, looked up): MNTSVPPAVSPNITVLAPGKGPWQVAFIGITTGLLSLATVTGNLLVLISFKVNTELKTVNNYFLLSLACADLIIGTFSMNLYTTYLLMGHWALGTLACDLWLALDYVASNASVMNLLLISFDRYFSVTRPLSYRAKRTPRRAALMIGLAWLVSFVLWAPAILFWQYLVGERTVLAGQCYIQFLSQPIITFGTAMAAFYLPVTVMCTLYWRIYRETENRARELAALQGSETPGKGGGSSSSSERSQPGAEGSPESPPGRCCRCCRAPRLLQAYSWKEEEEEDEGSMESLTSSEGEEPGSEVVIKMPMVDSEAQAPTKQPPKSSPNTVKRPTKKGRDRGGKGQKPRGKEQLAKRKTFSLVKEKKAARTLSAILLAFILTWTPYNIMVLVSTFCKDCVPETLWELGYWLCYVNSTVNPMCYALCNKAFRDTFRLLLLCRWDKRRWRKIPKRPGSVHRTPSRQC
Pyruvate kinase PKM (Homo sapiens), sequence (P14618 whole entry, looked up): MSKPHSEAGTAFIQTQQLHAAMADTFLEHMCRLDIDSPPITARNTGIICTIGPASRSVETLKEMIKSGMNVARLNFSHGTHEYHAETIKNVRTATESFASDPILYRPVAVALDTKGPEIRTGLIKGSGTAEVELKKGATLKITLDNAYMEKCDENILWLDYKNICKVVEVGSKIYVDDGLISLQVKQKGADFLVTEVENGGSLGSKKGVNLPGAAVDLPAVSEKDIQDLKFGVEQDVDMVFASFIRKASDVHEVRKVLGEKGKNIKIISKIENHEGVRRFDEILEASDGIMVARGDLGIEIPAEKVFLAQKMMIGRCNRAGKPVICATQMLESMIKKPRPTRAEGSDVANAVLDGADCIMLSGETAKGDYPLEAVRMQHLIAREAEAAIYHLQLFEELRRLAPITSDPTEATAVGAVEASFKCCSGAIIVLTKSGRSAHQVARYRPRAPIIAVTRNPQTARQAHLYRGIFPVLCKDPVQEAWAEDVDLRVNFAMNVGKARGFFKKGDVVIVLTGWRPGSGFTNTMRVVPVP

Q: Which outcome [1] does the source give for `CC(C)(C)NCC(O)c1ccccc1Cl` (stereo unspecified) here?
A: inactive

Q: For `NC(=O)CS(=O)C(c1ccccc1)c1ccccc1` (stereo unspecified), which outcome [1] is on record?
A: inactive

Q: With `NCCc1ccc(O)cc1` as the compound, how does the outcome [2] read?
A: inactive

Q: What about the outcome [3] of the same compound?
A: inactive

Q: And the outcome [1]?
A: inactive

Q: And the Potency [4]?
A: inactive

Q: And the outcome [5]?
A: inactive

Q: And the outcome [6]?
A: inactive

Q: And the outcome [7]?
A: inactive

Q: And the outcome [8]?
A: inactive

Q: For `CC(NC(C)(C)C)C(=O)c1cccc(Cl)c1` (stereo unspecified), which outcome [1] is on record?
A: inactive

Q: With `CC(C)c1cccc(C(C)C)c1O` as the compound, how does the outcome [2] read?
A: inactive

Q: And the outcome [3]?
A: inactive

Q: What about the outcome [1] of the same compound?
A: inactive

Q: What about the Potency [4] of the same compound?
A: inactive

Q: What about the outcome [5] of the same compound?
A: inactive

Q: And the outcome [6]?
A: inactive

Q: And the outcome [7]?
A: inactive

Q: What about the outcome [8] of the same compound?
A: inactive

Q: Which Potency [4] does the source give for `CC(=O)N1CCN(c2ccc(OC[C@H]3CO[C@](Cn4ccnc4)(c4ccc(Cl)cc4Cl)O3)cc2)CC1` here?
A: 8.91 µM (active)

Q: Which outcome [3] does the source give for `CCOC(=O)CC(SP(=S)(OC)OC)C(=O)OCC` (stereo unspecified) here?
A: inactive

Q: What about the outcome [6] of the same compound?
A: inactive

Q: And the outcome [7]?
A: inactive

Q: Which activation [9] does the source give for `COc1c2c(cc3c1OCO3)CCN(C)C2` here?
A: -5.25%

Q: Which results are given for `CCCC(C)(COC(N)=O)COC(N)=O`?
A: outcome [3]: inactive; outcome [6]: inactive; outcome [7]: inactive

Q: For `O=C1c2ccccc2C(=O)c2ccccc21`, which outcome [1] is on record?
A: inactive

Q: Which outcome [1] does the source give for `CCC1(c2ccc(N)cc2)CCC(=O)NC1=O` (stereo unspecified) here?
A: inactive

Q: Which outcome [1] does the source give for `O=c1oc2ccccc2c(O)c1Cc1c(O)c2ccccc2oc1=O` here?
A: inactive

Q: Which results are given for `COC(=O)C(c1ccccc1)C1CCCCN1` (stereo unspecified)?
A: outcome [3]: inactive; outcome [6]: inactive; outcome [7]: inactive

Q: Which outcome [3] does the source give for `Oc1ccc(Cl)cc1` here?
A: inactive

Q: And the outcome [1]?
A: inactive

Q: What about the outcome [6] of the same compound?
A: inactive

Q: And the outcome [7]?
A: inactive

Q: For `CCC1(CC)C(=O)C=CNC1=O`, which activation [9] is on record?
A: -12.7%

Q: And the outcome [1]?
A: inactive

Q: Which outcome [3] does the source give for `COP(=S)(OC)Oc1ccc(SC)c(C)c1` here?
A: inactive

Q: What about the outcome [1] of the same compound?
A: inactive

Q: And the outcome [6]?
A: inactive

Q: What about the outcome [7] of the same compound?
A: inactive

Q: Which results are given for `Nc1ccccc1C(=O)O`?
A: outcome [3]: inactive; outcome [6]: inactive; outcome [7]: inactive

Q: What does the source list for `C[C@]12CCC(=O)C=C1CC[C@@H]1[C@@H]2CC[C@@]2(C)[C@H]1CC[C@]2(C)O`?
A: outcome [3]: inactive; outcome [6]: inactive; outcome [7]: inactive

Q: What does the source list for `O=P1(N(CCCl)CCCl)NCCCO1` (stereo unspecified)?
A: outcome [2]: inactive; outcome [3]: inactive; outcome [1]: inactive; outcome [5]: inactive; outcome [6]: inactive; outcome [7]: inactive; outcome [8]: inactive

Q: For `O=c1[nH]oc2c1CCNC2`, which outcome [2] is on record?
A: inactive

Q: And the outcome [1]?
A: inactive

Q: And the outcome [10]?
A: inactive

Q: And the Potency [4]?
A: inactive

Q: And the outcome [5]?
A: inactive

Q: And the outcome [8]?
A: inactive

Q: Which results are given for `C[C@]12CCC(=O)C=C1CC[C@@H]1[C@@H]2CC[C@]2(C)C(=O)CC[C@@H]12`?
A: outcome [2]: inactive; outcome [3]: inactive; outcome [10]: inactive; Potency [4]: inactive; outcome [5]: inactive; outcome [6]: inactive; outcome [7]: inactive; outcome [8]: inactive

Q: What does the source list for `COc1cc(OC)c(OC)cc1C=O`?
A: outcome [3]: inactive; outcome [1]: inactive; outcome [7]: inactive

Q: For `CCOP(=S)(OCC)Oc1ccc2c(C)c(Cl)c(=O)oc2c1`, which outcome [1] is on record?
A: inactive

Q: With `CCCCC/C=C\C/C=C\C/C=C\C/C=C\CCCC(=O)NCC(=O)O` as the compound, how does the outcome [2] read?
A: inactive

Q: What about the outcome [10] of the same compound?
A: inactive

Q: What about the Potency [4] of the same compound?
A: inactive

Q: And the outcome [5]?
A: inactive

Q: And the outcome [8]?
A: inactive

Q: What does the source list for `C[C@]1(O)CC[C@H]2[C@@H]3CCC4=CC(=O)CC[C@]4(C)[C@@]3(F)[C@@H](O)C[C@@]21C`?
A: outcome [3]: inactive; outcome [6]: inactive; outcome [7]: inactive

Q: Which outcome [3] does the source give for `CC(C)NC(C)C` here?
A: inactive

Q: What about the outcome [6] of the same compound?
A: inactive

Q: And the outcome [7]?
A: inactive

Q: Which outcome [1] does the source give for `c1ccc2c(c1)sc1ccccc12` here?
A: inactive

Q: What does the source list for `O=C(O)CCCc1ccc(N(CCCl)CCCl)cc1`?
A: outcome [1]: inactive; outcome [5]: inactive; outcome [7]: inactive; outcome [8]: inactive

Q: With `CCC(C)(C)c1ccc(O)cc1` as the compound, how does the outcome [3] read?
A: inactive

Q: What about the outcome [6] of the same compound?
A: inactive

Q: And the outcome [7]?
A: inactive

Q: Which outcome [1] does the source give for `CNC(C)(C)Cc1ccccc1` here?
A: inactive

Q: For `Clc1ccc(C(c2ccc(Cl)cc2)C(Cl)(Cl)Cl)cc1`, which outcome [3] is on record?
A: inactive

Q: And the outcome [1]?
A: inactive

Q: And the outcome [6]?
A: inactive

Q: And the outcome [7]?
A: inactive

Q: Which results are given for `O=C(CCCN1CCC2(CC1)C(=O)NCN2c1ccccc1)c1ccc(F)cc1`?
A: outcome [2]: inactive; outcome [1]: inactive; outcome [10]: inactive; outcome [5]: inactive; outcome [8]: inactive

Q: For `CC(C)N(CCC(C(N)=O)(c1ccccc1)c1ccccn1)C(C)C` (stereo unspecified), which outcome [1] is on record?
A: inactive

Q: For `CN1C[C@H](C(=O)N[C@]2(C)O[C@@]3(O)[C@@H]4CCCN4C(=O)[C@H](Cc4ccccc4)N3C2=O)C=C2c3cccc4[nH]cc(c34)C[C@H]21`, which outcome [3] is on record?
A: inactive

Q: And the outcome [6]?
A: inactive

Q: What about the outcome [7] of the same compound?
A: inactive

Q: Which outcome [1] does the source give for `NC(=O)c1cc([N+](=O)[O-])cc([N+](=O)[O-])c1` here?
A: inactive

Q: What does the source list for `Nc1ccccc1`?
A: outcome [3]: inactive; outcome [6]: inactive; outcome [7]: inactive
